The values that follow come from PubChem BioAssay (NCATS).

Inconclusive results are not listed. Calls of active or inactive are those of the source. Calls come from the whole dose curve; as a rule, active = well fitted cell-killing curve with a large enough effect; inconclusive = small, poorly fitted or top-dose-only effect, or effect the other way; inactive = no such curve, though single readings can be large or run the other way.
Potency is the fitted concentration of half-maximal effect.

The first experiment in a line: Viability qHTS for spleen associated tyrosine kinase inhibitor (SYKi) naive MV4-11 cells (AID 1963823). Note: nearly all actives have a fitted effect of over 40% in size. The note with it: MV4-11 AML viability, CellTiter-Glo luminescence, 72 h; series mostly up to 45 µM. The method, boiled down: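 Viability of MV4-11 AML cells lacking prior SYK inhibitor exposure is scored by CellTiter-Glo luminescence following 72 hr compound incubation at 37 C, 5% CO2, seeded at 500 cells per well.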
In general terms: In qHTS, concentration-response curves come from the screen itself.
In the case of `Cn1c(COP(=O)(NCCBr)NCCBr)cnc1[N+](=O)[O-]`, the Potency is 10.5 µM (active).
On the same count and under the same terms, as for `OCCCBr`, the entry is “inactive”; as for `CN1C(=O)[C@@H](NC(=O)[C@H](CCC(F)(F)F)[C@H](CCC(F)(F)F)C(N)=O)N=C(c2ccccc2)c2ccccc21`, “inactive”; as for `C[C@H]1[C@@H]2Cc3ccc(O)cc3[C@@]1(C)CCN2C`, “inactive”.

A further experiment can be described thus: Viability qHTS for spleen associated tyrosine kinase inhibitor (SYKi) drug resistant MV4-11 cells (AID 1963824). Note: nearly all actives have a fitted effect of over 35% in size. The note with it: SYKi-resistant MV4-11 viability, CellTiter-Glo, 72 h; series mostly up to 45 µM. The method, boiled down:
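SYK inhibitor-resistant MV4-11 AML cells, 500 per well, added to predispensed compounds and incubated 72 hr at 37 C, 5% CO2. Viability measured by CellTiter-Glo luminescence after 10 min at room temperature.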
As for `COC1CC(OC2CCC3(C=O)C(CCC4C3CCC3(C)C(C5=CC(=O)OC5)CCC43O)C2)OC(C)C1O` (stereo not given), the Potency is 0.0709 µM (active).
Still for that read-out and setting: the same measure for `CC(CCc1ccc(O)cc1)O[C@@H]1O[C@H](CO[C@H]2OC[C@](O)(CO)[C@H]2O)[C@@H](O)[C@H](O)[C@H]1O` (stereo not given in full): “inactive”; for `CN(C(=O)CN1C(=O)COc2cc(Cl)c(Cl)cc21)[C@@H](CN1CCCC1)c1ccc(-c2cccc(C(N)=O)c2)cc1`: 8.2 µM (active); for `CC(=O)OC1CC(O)C2(C)C(CC(OC(C)=O)C3(C)C2CCC2(C)C(c4ccoc4)C(=O)C4OC423)C1(C)C` (stereo not given): 6.32 µM (active).
Still for that read-out and setting: as for `C/C=C(\C)C(=O)O[C@@H]1[C@@H](C)[C@]2(O)C3C=C(C)C(=O)[C@@]3(O)CC(CO)=C[C@H]2C2C(C)(C)[C@@]21OC(=O)C(C)CC` (stereo not given in full), the figure is 0.0045 µM (active); as for `C=C1C(=O)O[C@@H]2[C@H]3C(=C)[C@@H](O)C[C@H]3C(=C)C[C@@H](O)[C@@H]12`, 3.66 µM (active).
The same measure, in the same setting: the same measure for `O=C1NC(=O)c2c1c1c3ccccc3n3c1c1c2c2ccccc2n1C1CCC3O1`: 0.0164 µM (active); for `CCc1c(C(=O)C(N)=O)c2c(OCC(=O)OC)cccc2n1Cc1ccccc1`: 2.31 µM (active); for `C=CC(C)(C)c1[nH]c2cccc3c2c1C[C@@H]1[C@@H]3[C@@H](OC(C)=O)[C@H](C)CN1C`: 1.01 µM (active).
As for `CO/C1=C\C(C)=C\[C@@H](C)[C@@H](O)[C@@H](C)C/C(C)=C/C=C/[C@H](OC)[C@@H]([C@@H](C)[C@@H](O)[C@H](C)[C@@]2(O)C[C@@H](O)[C@H](C)[C@@H](C(C)C)O2)OC1=O`, the Potency was 0.0172 µM (active).
The same measure, in the same setting: as for `CC(=O)OC[C@]12C[C@H](OC(=O)CC(C)C)C(C)=C[C@H]1O[C@@H]1[C@H](O)[C@@H](OC(C)=O)[C@@]2(C)[C@@]12CO2`, the figure is 0.0089 µM (active); as for `COC(=O)C1=COC(C)C2CN3CCC4(C(=O)Nc5ccccc54)C3CC12` (stereo not given), 14.3 µM (active); as for `CC1=CC2/C=C(\C)CCC(O)C(O)C(O)CC(=O)C23C(=O)NC(CC(C)C)C3C1C` (stereo not given), 1.78 µM (active).
Take `Cc1sc2c(c1C)C(c1ccc(Cl)cc1)=NC(CC(=O)OC(C)(C)C)c1nnc(C)n1-2` (stereo not given): the Potency was 0.116 µM (active).
Still for that read-out and setting: as for `Fc1cc(F)c2c(c1)[C@H]1C=CC[C@H]1C(c1cccnc1)N2` (stereo not given in full), the figure is 3.66 µM (active); as for `C=CCN1CCC2(C)c3cc(O)ccc3C[C@H]1[C@H]2C`, “inactive”.
In the case of `C[C@]12CC[C@H](O[C@@H]3O[C@H](CO)[C@@H](O)[C@H](O)[C@H]3O)CC1CC[C@@H]1C2CC[C@]2(C)[C@@H](C3=CC(=O)OC3)CC[C@]12O` (stereo not given in full), the Potency was 1.78 µM (active).
Still for that read-out and setting: as for `CC[C@@H]1/C=C/C=C/C[C@H](C)C(O)[C@](C)(O)C(=O)[C@H](C)C(O)[C@H](C)C(=O)[C@H](C)[C@@H](O)[C@H](C)/C=C/C(=O)O[C@H]2[C@@H](C)[C@@H](CC1)O[C@]1(O[C@H](C[C@H](C)O)[C@H](C)CC1=O)[C@@H]2C` (stereo not given in full), the figure is 0.0123 µM (active); as for `COC1CC(=O)C23C(=O)NC(CC(C)C)C2C(C)=C(C)C(OO)C3/C=C(\C)CCC(O)C1O` (stereo not given), 7.96 µM (active); as for `CC1=CC(=O)[C@@H](O)[C@]2(C)C3[C@@H](O)[C@@H]4OC(=O)[C@@H]([C@H]4C)[C@]3(C)C(=O)[C@H](O)[C@@H]12` (stereo not given in full), 12.8 µM (active).
Same read-out and setting: as for `CNc1ccc2oc(C[C@H]3O[C@@]4(CC[C@H]3C)O[C@H](C(C)C(=O)c3ccc[nH]3)[C@H](C)C[C@H]4C)nc2c1C(=O)O` (stereo not given in full), the figure is 4.61 µM (active); as for `CCCCCn1cc(C(=O)Oc2cccc3cccnc23)c2ccccc21`, 23.1 µM (active).
The same measure, in the same setting: the same measure for `C=CC(C)(C)c1[nH]c2c(CC=C(C)C)cc(CC=C(C)C)cc2c1C[C@@H]1NC(=O)[C@H](C)NC1=O`: “inactive”; for `COc1ccc(C23CCC(=O)C=C2N(C)CC3)cc1OC` (stereo not given): 3.66 µM (active); for `O=[N+]([O-])O[C@H]1CO[C@H]2[C@@H]1OC[C@H]2O[N+](=O)[O-]`: “inactive”.
Consider `CN1C[C@H](CNC(=O)OCc2ccccc2)C[C@@H]2c3cccc4c3c(cn4C)C[C@H]21`, for which the Potency is 8.41 µM (active).
